# Reference: PubChem BioAssay AID1494156 (National Center for Advancing Translational Sciences (NCATS), 2020)
# Inconclusive results are not listed. Values without a mark were called inactive. Calls of active or inactive are those of the source. The call rests on the fitted dose curve.
# Experiment: VSV-G qHTS counterscreen for inhibitors of MERS-S pseudo-typed particle cell entry
# Conditions: VSV-G pseudotyped particle cell entry, luciferase counterscreen; series mostly up to 57.1 µM; activity, negative = inhibition: at the top concentration
Structure (SMILES),Potency,"activity, negative = inhibition"
CCCCCCCCCCCCOCCOCCOCCOCCOCCOCCOCCOCCOCCO,5.41 µM (active),–
C/C=C(/C)C(=O)O[C@H]1C(C)=CC23C(=O)C(C=C(CO)[C@@H](O)[C@]12O)[C@H]1[C@@H](C[C@H]3C)C1(C)C (stereo partly drawn),–,-11.4%
O=c1ccc2ccccc2o1,–,0%
CC(=O)Oc1ccccc1C(=O)Nc1ncc([N+](=O)[O-])s1,10.8 µM (active),–
O=c1c(C2CC(c3ccc(-c4ccc(Br)cc4)cc3)Cc3ccccc32)c(O)sc2ccccc12 (stereo not drawn),6.07 µM (active),–
CCCCCCCCCCCC[n+]1ccc2ccccc2c1,1.52 µM (active),–
C=C(C)[C@H]1Cc2c(ccc3c2O[C@@H]2COc4cc(OC)c(OC)cc4[C@@H]2C3=O)O1,0.0108 µM (active),–
Cc1oncc1C(=O)Nc1ccc(C(F)(F)F)cc1,–,0%
